High-throughput results as filed in PubChem.
The list is not random: actives were taken first. Their share in the collection is about 1.4%.
BCLXL inh: inhibitors of human Bcl-xL, primary screen, biochemical, fluorescence polarization, HTS. GST-Bcl-xL / FITC-Bim BH3 peptide fluorescence polarization. inhibition, % at 10.9 µM. Bcl-2-like protein 1 (Homo sapiens), Q07817. 0.7% of 320,000 active;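 active = inhibition above the mean of all tested compounds plus 3 SD, cutoff set per campaign, cut at about 30% in these data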;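 also: 0% = DMSO wells and 100% = unlabeled Bim-BH3 peptide competitor; inhibitors lower millipolarization by displacing the labeled peptide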
Target sequence (Q07817 whole entry, looked up): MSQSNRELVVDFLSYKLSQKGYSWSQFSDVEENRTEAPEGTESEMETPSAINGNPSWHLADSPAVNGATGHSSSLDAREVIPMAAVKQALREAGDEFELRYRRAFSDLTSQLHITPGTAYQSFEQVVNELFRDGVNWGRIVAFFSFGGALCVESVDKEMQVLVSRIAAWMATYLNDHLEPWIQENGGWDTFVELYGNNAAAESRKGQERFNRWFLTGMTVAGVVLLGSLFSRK
GLD-1 RNA inh: GLD-1/TGE RNA complex disruptors, primary screen, biochemical, fluorescence polarization. Female germline-specific tumor suppressor gld-1 (Caenorhabditis elegans), Q17339. purified GLD-1 + fluorescein TGE RNA. inhibition, % at 5.96 µM. 0.44% of 320,000 active. AID 2280, 2010;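 active = percent inhibition above a per-plate cutoff, the plate mean of test compounds plus 3 SD, cut at about 30% in these data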;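 also: 0% = DMSO wells with GLD-1 and probe and 100% = wells lacking GLD-1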
MCL1-BIM inh: inhibitors of MCL1 binding to BIM-BH3, primary screen, biochemical, fluorescence polarization | Induced myeloid leukemia cell differentiation protein Mcl-1 (Homo sapiens), Q07820 | GST-MCL1 / FITC-Bim-BH3 fluorescence polarization | inhibition, % at 10.9 µM | 0.68% of 320,000 active | AID 2057, 2009;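 active = inhibition above the mean inhibition of all tested compounds plus 3 SD, set per campaign, cut at about 40% in these data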;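 also: 0% = DMSO wells and 100% = unlabeled Bim-BH3 peptide control; higher means more loss of mP so more displacement of Bim peptide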
EBV gp42 block: Epstein-Barr virus gp42 inhibitors, primary screen, biochemical, uHTS, fluorescence polarization | inhibition, % (tested at 21.74 µM) | 0.42% of 220,000 active | Fluorescence polarization binding assay, mP read-out | Glycoprotein 42 (Epstein-Barr virus (strain AG876)), Q1HVG2; in the data active = inhibition above about 50%
Target sequence (Q1HVG2 whole entry, looked up): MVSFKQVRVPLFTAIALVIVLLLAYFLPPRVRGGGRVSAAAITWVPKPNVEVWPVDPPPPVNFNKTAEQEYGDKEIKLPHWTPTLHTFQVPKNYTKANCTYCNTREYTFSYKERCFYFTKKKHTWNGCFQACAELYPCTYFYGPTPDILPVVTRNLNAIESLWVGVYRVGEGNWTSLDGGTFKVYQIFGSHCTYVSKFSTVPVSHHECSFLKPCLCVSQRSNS
MEX-5 binding: MEX-5 zinc finger RNA-binding disruptors – biochemical, C. elegans, fluorescence polarization, MLPCN library, primary screen | Zinc finger protein mex-5 (Caenorhabditis elegans), Q9XUB2 | MEX-5/FITC-TCR2 RNA binding; active compounds read low | activity score (negative = inhibition of binding), % at 10 µM | 0.38% of 300,000 active | AID 1832, 2009;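 active = inhibition past about -25% in most replicates, and total fluorescence under double the plate's negative control median, limit read from the data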;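 also: 0% = DMSO and -100% = 5 µM competing unlabeled TCR2 RNA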
eLon inh: inhibitors of E. coli Lon protease, primary screen, biochemical, fluorescence polarization; AID 602123, 2011; 0.42% of 360,000 active; inhibition, % at 7.94 µM; P0A9M0; purified E. coli Lon protease; in the data active = inhibition above about 13%, passing the limit was not always enough;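 also: 0% = enzyme with probe and DMSO and 100% = no enzyme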
BCLXL inh confirm: Bcl-xL inhibitors blocking Bim BH3 binding, confirmation, counter-screen for MCL1 inhibitor project, biochemical, fluorescence polarization; shares compounds with MCL1-BIM inh; inhibition, % at 10.9 µM; GST-Bcl-xL / FITC-Bim BH3 peptide FP binding; 54% of 1,700 active;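 active = inhibition above a cutoff equal to the mean inhibition of all tested compounds plus 3 SD, cut at about 30% in these data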;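 also: 0% = DMSO wells and 100% = unlabeled Bim BH3 control peptide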
MCL1 inh confirm: inhibitors of MCL1 binding to BIM-BH3, confirmation, biochemical, fluorescence polarization, triplicate; shares compounds with MCL1-BIM inh; GST-MCL1 / FITC-Bim-BH3 fluorescence polarization; inhibition, % at 10.9 µM; 61% of 1,700 active; AID 2168, 2009;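 active = inhibition above the average of all tested compounds plus 3 SD, cut at about 40% in these data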;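 also: 0% = DMSO wells and 100% = unlabeled Bim-BH3 control peptide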
Starred values were filed as active, the others as inactive; ? = inconclusive; / = no result given; + = active, no number.

SMILES	BCLXL inh	GLD-1 RNA inh	MCL1-BIM inh	EBV gp42 block	MEX-5 binding	eLon inh	BCLXL inh confirm	MCL1 inh confirm
Cc1nnc(NC(=O)c2cc(-c3ccco3)nc3ccccc23)s1	26	-4	66*	/	-2	-11	7	33
COCCNC(=O)c1cc2nc3c(c(C(F)(F)F)n2n1)CCc1ccccc1-3	-3	1	49*	-13	0	-8	4	8
NC1=NC(=O)C2(COC(c3ccncc3)OC2)S1 (centres undefined)	0	0	-5	-11	-1	2	/	/
CNCC(=O)N(CC(C)C)c1c(N)n(CC(C)C)c(=O)[nH]c1=O	12	-5	24	0	1	7	/	/
COc1ccc(COC(=O)C2=C(C)NC(=O)NC2c2ccc(OC)cc2)cc1 (centres undefined)	-3	5	-7	/	-4	-6	/	/
NC(=O)c1ccsc1N	177*	119*	189*	9	-35*	/	11	2
O=S(=O)(c1cccs1)N1CCN(c2ccccc2)CC1	10	3	9	/	-1	-1	/	/
O=C(O)COc1ccccc1C(Nc1ccccn1)c1cc(Cl)c2cccnc2c1O (centres undefined)	19	6	79*	-7	-8	11	27	89*
CCOC(=O)C1=C(O)/C(=C/c2cn(CC(=O)NCC3CCCO3)c3ccccc23)SC1=Nc1ccc(C)cc1 (centres undefined)	81*	-28	77*	/	/	-6	109*	109*
O=C(c1ccco1)N1CCN(C(=O)c2ccc(Br)o2)CC1	/	/	/	/	/	-5	/	/
COc1ccc2[nH]c(=O)c(CN(CCc3ccccc3)C(C)=O)cc2c1	-2	9	2	-15	-1	-8	/	/
CCc1ccccc1NC(=O)CN1CCN(C(=O)CNC(=O)c2ccc(-c3ccccc3)cc2)CC1	3	3	0	/	/	-1	/	/
CCCCN(C(=O)CSc1ncn[nH]1)c1c(N)n(Cc2ccccc2)c(=O)[nH]c1=O	4	5	8	/	/	-3	/	/
CC(C)CCOP(=O)(c1ccc(N(C)C)cc1)C(Nc1ccccc1)c1ccc(N(C)C)cc1 (centres undefined)	3	1	7	-6	/	-7	/	/
C=CCc1cccc(/C=N/NC(=O)CNc2cccc3ccccc23)c1O	1	9	47*	2	-1	3	11	54*
CC(=O)c1ccccc1OCC(=O)Nc1cccc(S(=O)(=O)N2CCCC2)c1	0	-3	2	/	/	0	/	/
COc1cccc(/C=C/C(=O)OCC(=O)N2c3ccccc3CC2C)c1OC (centres undefined)	/	/	/	/	/	-4	/	/
COc1ccc(C2C=C(c3ccc(Br)s3)Nc3ncnn32)cc1OC (centres undefined)	189*	146*	+	91*	?	/	140*	161*
O=C1CN(C(=O)NCCC(=O)NC2CCCCC2)c2ccccc2N1	8	7	69*	/	4	5	3	-8
COC(=O)CCC(=O)OC1(C)C(=O)C=C2C=C(c3ccsc3)OC=C2C1=O (centres undefined)	21	28	51*	/	-41*	-21	29	77*
CC1CCCCN1C(=O)CCS(=O)(=O)c1cc2c(cc1Cl)NC(=O)CO2 (centres undefined)	7	3	8	/	0	-1	/	/
CCCOP(=O)(c1ccc(N(C)C)cc1)C(Nc1ccccc1)c1ccc(C)cc1 (centres undefined)	2	7	44*	-1	/	-3	-6	-9
